# Test results published in article PMC7862700, “An all-to-all approach to the identification of sequence-specific readers for epigenetic DNA modifications on cytosine”.
# Key:
# Test in all cases: DAPPL (digital affinity profiling via proximity ligation, sequencing); 10 mM Tris-HCl pH 7.5, 50 mM NaCl, 1 mM DTT, 4% glycerol, room temperature, 30 min; GST-TFs on glutathione beads, 16-mer random dsDNA library, 0.1% formaldehyde crosslink after washing; high values mean tight binding
# Conditions in all cases: protein: recombinant; tags: N-terminal GST; dsDNA, one strand shown
# [1] = molecular target: T1, FLI1 (Homo sapiens, UniProt Q01543 1-452)
# T1 sequence: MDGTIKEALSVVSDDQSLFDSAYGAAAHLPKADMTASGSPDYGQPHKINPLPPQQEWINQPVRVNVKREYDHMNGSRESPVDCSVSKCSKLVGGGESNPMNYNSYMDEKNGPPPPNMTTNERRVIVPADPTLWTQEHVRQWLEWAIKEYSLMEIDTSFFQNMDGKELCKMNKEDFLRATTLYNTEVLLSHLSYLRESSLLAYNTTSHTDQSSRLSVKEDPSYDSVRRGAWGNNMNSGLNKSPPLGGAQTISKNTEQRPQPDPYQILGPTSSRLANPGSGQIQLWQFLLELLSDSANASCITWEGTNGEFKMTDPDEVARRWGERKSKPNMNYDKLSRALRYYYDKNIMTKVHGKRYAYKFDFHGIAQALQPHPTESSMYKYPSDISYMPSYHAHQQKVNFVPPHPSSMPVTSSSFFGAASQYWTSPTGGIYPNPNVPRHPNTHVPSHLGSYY
# How it was run: (§1)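 Binding signal is given per hexamer as its read frequency for a factor divided by its frequency in the tag-only sample. GST-fused human transcription factors were expressed in yeast, captured on glutathione beads, barcoded with DNA and pooled with that sample, then incubated with 200 nmole of a 16-mer random double-stranded DNA library in Tris/NaCl/DTT/glycerol buffer for 30 min at room temperature. The pools were then washed, crosslinked, proximity-ligated, amplified by PCR and sequenced on an Illumina NextSeq500.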
# [2] = molecular target: T2, ELK1 (Homo sapiens, UniProt P19419 1-428)
# T2 sequence: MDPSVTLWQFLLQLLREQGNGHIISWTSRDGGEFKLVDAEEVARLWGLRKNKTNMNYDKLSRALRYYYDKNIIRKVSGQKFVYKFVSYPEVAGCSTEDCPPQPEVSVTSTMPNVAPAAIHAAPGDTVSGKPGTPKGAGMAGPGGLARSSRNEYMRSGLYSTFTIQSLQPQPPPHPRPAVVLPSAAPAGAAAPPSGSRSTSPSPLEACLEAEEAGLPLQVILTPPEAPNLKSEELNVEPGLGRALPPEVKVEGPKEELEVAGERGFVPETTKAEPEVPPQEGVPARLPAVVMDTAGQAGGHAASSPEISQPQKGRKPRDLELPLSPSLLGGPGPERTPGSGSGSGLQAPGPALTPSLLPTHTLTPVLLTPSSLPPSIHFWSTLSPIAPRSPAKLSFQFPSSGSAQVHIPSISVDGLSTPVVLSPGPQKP
# How it was run: as §1
# [3] = molecular target: T3, GABPA (Homo sapiens, UniProt Q06546 1-454)
# T3 sequence: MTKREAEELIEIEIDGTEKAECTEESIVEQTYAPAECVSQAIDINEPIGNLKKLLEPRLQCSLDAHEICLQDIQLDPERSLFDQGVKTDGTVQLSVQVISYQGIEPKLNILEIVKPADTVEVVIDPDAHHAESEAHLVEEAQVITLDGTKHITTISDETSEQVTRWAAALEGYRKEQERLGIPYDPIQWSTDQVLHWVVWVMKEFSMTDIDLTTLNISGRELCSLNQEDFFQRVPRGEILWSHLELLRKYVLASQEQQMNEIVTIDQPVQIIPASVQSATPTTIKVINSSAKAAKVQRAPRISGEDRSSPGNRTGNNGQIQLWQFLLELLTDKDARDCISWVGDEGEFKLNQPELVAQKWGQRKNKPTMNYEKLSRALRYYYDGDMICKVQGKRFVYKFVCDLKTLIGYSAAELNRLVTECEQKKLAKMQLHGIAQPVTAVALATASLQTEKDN
# How it was run: as §1
# [4] = molecular target: T4, ERG (Homo sapiens, UniProt P11308 1-479)
# T4 sequence: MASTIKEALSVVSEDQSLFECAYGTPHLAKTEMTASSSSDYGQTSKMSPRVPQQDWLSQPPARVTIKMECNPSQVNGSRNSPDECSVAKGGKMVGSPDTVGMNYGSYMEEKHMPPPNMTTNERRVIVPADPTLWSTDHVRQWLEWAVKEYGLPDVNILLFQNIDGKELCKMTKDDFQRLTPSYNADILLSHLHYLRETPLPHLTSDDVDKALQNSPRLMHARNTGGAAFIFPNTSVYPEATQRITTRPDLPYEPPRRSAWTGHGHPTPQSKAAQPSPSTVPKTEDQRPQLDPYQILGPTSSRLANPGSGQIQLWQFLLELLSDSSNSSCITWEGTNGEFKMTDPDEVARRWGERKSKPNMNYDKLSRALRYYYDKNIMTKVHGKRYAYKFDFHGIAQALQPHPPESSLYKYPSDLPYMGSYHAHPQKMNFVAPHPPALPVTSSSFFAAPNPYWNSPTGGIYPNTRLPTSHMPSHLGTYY
# How it was run: as §1
# [5] = molecular target: ELF1 (Homo sapiens, UniProt P32519 1-619)
# How it was run: as §1
# [6] = molecular target: T5, EHF (Homo sapiens, UniProt Q9NZC4 1-300)
# T5 sequence: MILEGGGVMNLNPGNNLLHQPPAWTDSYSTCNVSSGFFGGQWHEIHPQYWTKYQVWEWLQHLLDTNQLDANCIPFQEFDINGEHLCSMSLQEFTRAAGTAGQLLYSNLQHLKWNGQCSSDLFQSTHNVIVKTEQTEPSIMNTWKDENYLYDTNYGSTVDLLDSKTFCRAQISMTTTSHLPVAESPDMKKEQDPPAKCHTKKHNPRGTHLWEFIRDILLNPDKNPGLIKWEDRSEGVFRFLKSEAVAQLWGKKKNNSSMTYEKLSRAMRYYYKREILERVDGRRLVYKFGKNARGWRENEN
# How it was run: as §1
# [7] = molecular target: SPI1 (Homo sapiens, UniProt P17947 1-270)
# How it was run: as §1
# [8] = molecular target: SPIB (Homo sapiens, UniProt Q01892 1-262)
# How it was run: as §1
# [9] = molecular target: T6, ELK3 (Homo sapiens, UniProt P41970 1-407)
# T6 sequence: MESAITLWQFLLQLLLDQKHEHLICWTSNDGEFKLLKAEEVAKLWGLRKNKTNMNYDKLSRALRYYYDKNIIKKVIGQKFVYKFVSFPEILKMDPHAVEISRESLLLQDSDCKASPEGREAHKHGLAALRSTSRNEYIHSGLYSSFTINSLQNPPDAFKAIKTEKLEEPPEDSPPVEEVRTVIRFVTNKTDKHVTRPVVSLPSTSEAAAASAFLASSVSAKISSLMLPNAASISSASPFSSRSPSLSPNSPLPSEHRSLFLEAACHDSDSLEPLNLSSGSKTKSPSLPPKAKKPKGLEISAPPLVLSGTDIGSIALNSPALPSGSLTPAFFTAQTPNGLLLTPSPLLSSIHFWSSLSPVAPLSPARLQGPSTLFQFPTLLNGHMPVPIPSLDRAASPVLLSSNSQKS
# How it was run: as §1
# Chain of SPIB (Q01892 whole entry): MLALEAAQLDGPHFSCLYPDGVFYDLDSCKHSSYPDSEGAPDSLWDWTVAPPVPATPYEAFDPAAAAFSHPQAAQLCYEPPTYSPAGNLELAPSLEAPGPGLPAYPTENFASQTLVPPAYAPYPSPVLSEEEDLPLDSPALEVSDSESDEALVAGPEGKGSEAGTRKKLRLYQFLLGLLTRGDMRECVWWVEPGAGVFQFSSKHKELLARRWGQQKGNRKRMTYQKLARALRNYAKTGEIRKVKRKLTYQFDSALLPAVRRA
# Chain of ELF1 (P32519 whole entry): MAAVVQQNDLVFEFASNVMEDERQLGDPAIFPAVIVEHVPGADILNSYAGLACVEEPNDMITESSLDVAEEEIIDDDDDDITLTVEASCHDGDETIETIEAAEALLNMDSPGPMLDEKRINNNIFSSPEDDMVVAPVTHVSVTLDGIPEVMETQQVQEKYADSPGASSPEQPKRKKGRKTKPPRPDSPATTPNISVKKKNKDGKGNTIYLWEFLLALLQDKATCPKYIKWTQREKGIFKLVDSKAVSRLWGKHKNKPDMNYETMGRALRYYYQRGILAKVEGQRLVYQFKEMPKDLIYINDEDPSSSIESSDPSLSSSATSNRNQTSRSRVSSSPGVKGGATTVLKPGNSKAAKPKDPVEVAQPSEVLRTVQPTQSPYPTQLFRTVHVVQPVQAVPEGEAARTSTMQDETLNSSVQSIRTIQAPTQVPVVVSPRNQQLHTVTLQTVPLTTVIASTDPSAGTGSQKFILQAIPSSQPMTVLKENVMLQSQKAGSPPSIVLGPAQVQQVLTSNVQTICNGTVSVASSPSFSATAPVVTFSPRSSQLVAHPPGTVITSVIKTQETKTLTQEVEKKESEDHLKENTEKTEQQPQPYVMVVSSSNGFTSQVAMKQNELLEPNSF
sequence,measurement,setting,value
TATGTT,binding signal,[1],"1.25 fold enrichment (6-mer frequency, TF over GST control)"
same,binding signal,[2],"1.23 fold enrichment (6-mer frequency, TF over GST control)"
same,binding signal,[3],"1.22 fold enrichment (6-mer frequency, TF over GST control)"
same,binding signal,[4],"1.19 fold enrichment (6-mer frequency, TF over GST control)"
same,binding signal,[5],"1.23 fold enrichment (6-mer frequency, TF over GST control)"
same,binding signal,[6],"1.23 fold enrichment (6-mer frequency, TF over GST control)"
same,binding signal,[7],"1.2 fold enrichment (6-mer frequency, TF over GST control)"
same,binding signal,[8],"1.12 fold enrichment (6-mer frequency, TF over GST control)"
same,binding signal,[9],"1.19 fold enrichment (6-mer frequency, TF over GST control)"
